CRFBP-R2 block = CRF-BP/CRF-R2 complex antagonism. HEK293 CRF-R2/CRF-BP, CRF-induced calcium fluorescence. inhibition, % at 11.8 µM. hit rate 0.59% among 350,000;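 active = inhibition of the ligand-induced calcium signal above about 50% at the single tested concentration, limit read from the data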
RTF Ca sens inh = cardiac RTF calcium desensitization. inhibition, % at 7.15 µM. IANBD-labeled cardiac RTF, Ca2+ fluorescence. P19429+P45379. AID 493244. hit rate 0.12% among 340,000;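 active = inhibition above the mean inhibition of all tested compounds plus 3 SD, cut at about 17% in these data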;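 also: assay run at fixed EC70 calcium of 1.6 mM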
CRFR2-BP ag = CRF-BP/CRF-R2 complex agonism | HEK293 CRF-R2/CRF-BP, calcium dye fluorescence (FLIPR); percent of saturating CRF peptide response | activation, % at 13.2 µM | hit rate 0.46% among 350,000 | AID 588473;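 active = activation of at least 50%, plus an integration ratio under a set limit after plate pattern correction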;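 also: plate controls were neutral control wells without compound for no effect and CRF at EC100 for full effect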
RTF Ca sens act = increases calcium sensitivity of human cardiac regulated thin filaments. activation, % at 7.2 µM. IANBD-labeled TnC RTF fluorescence at EC20 calcium; 0% EC20 calcium, 100% full calcium. P19429+P45379. hit rate 0.24% among 340,000. AID 493008;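 active = activation above the mean over all tested compounds plus 3 SD, cut at about 30% in these data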;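 also: rise in fluorescence read as greater calcium sensitivity of cardiac thin filaments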
Myeloid diff MLP = myeloid differentiation induction. ER-HoxA9 myeloid progenitors, lysozyme-GFP differentiation, flow cytometry. calls only at 10 µM. hit rate 1% among 360,000. AID 624256;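 active = normalized GFP-positive differentiation at or above the plate's own cutoff, the solvent-only control mean plus 3 SD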;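 also: cells exposed to compound for four days before flow analysis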
Active calls of the source: *; i = inactive; ? = inconclusive; . = not tested or not shown; + = active, no number. Hits are enriched below; roughly 2.2% of the tested compounds scored in any of these assays.

SMILES | CRFBP-R2 block | RTF Ca sens inh | CRFR2-BP ag | RTF Ca sens act | Myeloid diff MLP
Cc1ccc(NC(=O)CCN2CC(C)OC(C)C2)cc1 (stereo not drawn) | 5 | -7 | -1 | 1 | i
COc1ccc(CN2CCN(S(=O)(=O)c3ccc(NC(C)=O)cc3)CC2)c(OC)c1OC | 1 | -6 | -1 | 12 | +
COc1cc(S(=O)(=O)Nc2ccc(C)cc2)ccc1N=Cc1c(C)[nH]n(-c2ccc(C)cc2)c1=O | -2 | 4 | -2 | -2 | i
CCc1nnc(NC(=O)C2CCN(c3nc(C)cc(C)n3)CC2)s1 | 47 | -10 | 0 | 4 | i
O=C(Cc1ccc([N+](=O)[O-])cc1)Nc1ccc2c(c1)CCC2 | 2 | 3 | -1 | 0 | ?
O=c1oc2cc(O)ccc2cc1-c1nc2c(s1)CCc1ccccc1-2 | -232 | i | 279* | 897* | +
O=C(NNC1=NCCC1)C1CC1 | 2 | -4 | 1 | -2 | +
Cc1nc2ccc(Cl)cc2nc(C)/c1=N\O | 8 | 3 | 1 | 34* | i
CCCCN1Cc2ccccc2Oc2cc(Br)ccc2S1(=O)=O | -28 | -4 | 13 | -4 | +
O=C(N/N=C/c1ccc([N+](=O)[O-])o1)C1CCCC1 | -2 | 0 | 0 | -1 | .
COc1cc(/C=N/NC(=O)c2cc(-c3ccco3)nc3ccccc23)cc(OC)c1O | 0 | -10 | -1 | 2 | i
Cc1nc(Sc2ccccc2)c(C#N)cc1-c1ccccc1 | 53* | -1 | 6 | 3 | i
NC1=NC(=Nc2cccc(S(N)(=O)=O)c2)c2ccccc21 | -4 | -8 | -1 | -3 | i
CCOC(=O)C1CCN(C(=O)COC(=O)c2ccc(=O)n(Cc3ccccc3)n2)CC1 | -8 | -2 | 1 | -6 | i
COc1cccc(C(=O)N/N=C/c2ccc(OC3CSC3)cc2)c1 | -18 | 2 | -2 | 4 | i
O=C1C=C(c2ccccc2)C(c2ccccc2)C1O (stereo not drawn) | -75 | 4 | 77* | -4 | i
CN1CCCNc2nc3ccccc3nc21 | 16 | 0 | -2 | 3 | +
O=C(Nc1nc(-c2cccc3ccccc23)cs1)c1ccc2c(c1)S(=O)(=O)c1ccccc1C2=O | 11 | -10 | 0 | 14 | i
COc1ccc(/C=N/OCC(=O)NC(c2ccccc2)c2ccccc2)c(OC)c1 | 20 | -9 | 0 | 0 | i
Cc1ccc(OCC(=O)Nc2cc(S(=O)(=O)N3CCCCC3)ccc2N2CCN(C)CC2)c(C)c1 | 8 | -15 | 1 | -2 | i
CCCS(=O)(=O)NC(=O)C1(C)CCCN(C(=O)c2ccccc2C(F)(F)F)C1 (stereo not drawn) | . | . | . | . | i
Cn1cc(S(=O)(=O)Nc2ccc(Br)cc2F)c(=O)n(C)c1=O | 71* | -3 | 4 | 3 | i
Cc1cn([C@H]2C[C@H](O)[C@@H](CNC(=O)c3ccccn3)O2)c(=O)[nH]c1=O | 7 | . | -2 | . | i
O=C(Cc1n[nH]c(=O)c2ccccc12)OCC(=O)c1ccccc1 | 3 | 1 | -1 | -1 | i
CC1C(=O)N(Cc2cn(CCC3OCCCO3)nn2)CCS(=O)(=O)N1Cc1ccc(-c2ccc(Cl)cc2)cc1 (stereo not drawn) | 52* | . | 0 | . | i
SMILES | CRFBP-R2 block | RTF Ca sens inh | CRFR2-BP ag | RTF Ca sens act | Myeloid diff MLP
CC(C)[C@H](NC(=O)[C@@H]1Cc2ccccc2CN1C(=O)OC(C)(C)C)C(=O)NCC1CCCO1 (stereo partly drawn) | 21 | -9 | 1 | 9 | i
COc1ccc(OC)c(C2=C/C(=C/c3ccccn3)C(=O)O2)c1 | -59 | -33 | 76* | 18 | i
Cc1ccc(F)c(S(=O)(=O)NC(=O)C2(C)CCN2C(=O)CCC2CCCC2)c1 (stereo not drawn) | . | . | . | . | i
COc1ccc(NC(=O)C2=CC(c3cccs3)=NS(=O)(=O)N2C)cc1 | -52 | 1 | -4 | 1 | +
Cc1ccc(C(=O)N/N=C(/CC(=O)c2cccs2)C(F)(F)F)cc1 | 80* | 8 | 20 | -2 | i
CC(=O)NCC(=O)OCC(=O)c1ccc(C)cc1 | 0 | 4 | 2 | 3 | i
O=C(NCc1csc(-c2cccs2)n1)c1cccc(Cl)c1 | -1 | -6 | 0 | 7 | i
C=CCn1c(COc2ccccc2)nnc1SCC(=O)N/N=C/c1cc(Cl)ccc1O | 60* | 2 | -1 | 3 | i
